# Source: PubChem BioAssay (Tox21)
# Where “and” joins values, the source holds several entries; their conditions need not be identical. Equal values may be shown once. Inconclusive results are not listed. Entries that show only a call come without a potency. Where a structure was tested more than once in an assay, its records may differ in their call. Calls of active or inactive are those of the source. Unless noted, calls follow the shape of the dose curve; as a rule, active = well fitted curve in the direction sought with a large enough effect in the repeat runs; inconclusive = weak or mixed curves; inactive = no such curve, though single readings can be large; an effect the other way counts as inactive or inconclusive.
# Tests used:
# [1] = biological target: Thyrotropin receptor (Homo sapiens) (UniProt P16473); assay: qHTS assay to identify small molecule agonists of the thyroid stimulating hormone receptor (TSHR) signaling pathway (AID 1224843; calls by dose curve; also: nearly all actives have a fitted effect of over 45% in size)
# Procedure, shortened: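 A cell-based cAMP HTRF format was run in TSHR-transfected HEK293 cells, 800 per well. Treatment: 30 min, room temperature. Detection: 1 h with labelled cAMP and anti-cAMP cryptate. Concentration-response over 15 points, three replicates.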
# [2] = qHTS assay to identify small molecule agonists of H2AX (AID 1224845; active = well fitted activation curve with a large enough effect in the signal ratio in the repeat runs, not every such curve was filed as active; the % refers to the signal ratio; also: potency is read from the fitted curve at half-maximal effect)
# Procedure, shortened: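 Phospho-H2AX Ser139 measured by HTRF (ex 320 nm; em 665 and 620 nm) after 24 hr antibody incubation. Compounds, 15 concentrations, 0.76% DMSO, were applied to CHO-K1 cells for 3hr at 37C before lysis.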
# [3] = qHTS assay to identify small molecule agonists of H2AX - cell viability counter screen (AID 1224847; calls by dose curve; also: nearly all actives have a fitted effect of over 30% in size; also: potency is read from the fitted curve at half-maximal effect; as to activity change, negative = cytotoxicity: top concentration of the series differs between compounds)
# Procedure, shortened: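 Cytotoxicity counter screen in wild-type CHO-K1 cells: a 3 hr compound treatment at 37C across 15 concentrations, followed by CellTiter-Glo luminescence to gauge viable cells.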
# [4] = qHTS RealTime-Glo MT Cell Viability Assay in HepG2 cells - 24 hour (AID 1224867); also: nearly all actives have a fitted effect of over 50% in size
# Procedure, shortened: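 Tox21 10K library screened in qHTS format on HepG2 cells carrying RealTime-Glo reagents. Compounds were added after a 5 h preincubation, and the luminescent signal from continuous culture was measured repeatedly during 40 h treatment.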
# [5] = qHTS RealTime-Glo MT Cell Viability Assay in HEK293 cells - 32 hour (AID 1224868); also: nearly all actives have a fitted effect of over 50% in size; also: potency is read from the fitted curve at half-maximal effect
# Procedure, shortened: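 Luminescence generated by NanoLuc from substrate produced by living HEK293 cells served as the viability signal. Each value reflects the reading at its stated time point during continuous 40 h compound exposure at 37 C.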
# [6] = A CellTox Green Cytotoxicity Assay to monitor cytotoxicity in HEK293 cells - 0 hour (AID 1224869); also: nearly all actives have a fitted effect of over 50% in size; also: potency is read from the fitted curve at half-maximal effect
# Procedure, shortened: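 Read-out: fluorescence of a cell-impermeant cyanine dye staining DNA of dead cells, proportional to cytotoxicity. HEK293, 600 cells/well with reagent, compound (23 nL DMSO) added after 5 h; reads at 0, 8, 16, 24, 32, 40 h.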
# [7] = qHTS assay to identify small molecule antagonists of the estrogen related receptor (ERR) signaling pathway from Tox21 library (AID 1224848); also: nearly all actives have a fitted effect of over 50% in size; also: potency is read from the fitted curve at half-maximal effect
# Procedure, shortened: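 ERR cell line, 2,000 cells/well. 6 h settle, then compound (DMSO) added; 18 h at 37 C; ONE-Glo luminescence after 30 min RT.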
# [8] = qHTS assay to identify small molecule agonists of the estrogen related receptor (ERR) signaling pathway from Tox21 library (AID 1224849; calls by dose curve; also: nearly all actives have a fitted effect of over 15% in size); conditions: ERR reporter cell line, ONE-Glo luciferase, 18 h
# Procedure, shortened: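 Luminescence readout (ONE-Glo, 30 min RT) after 18 h compound exposure at 37 C of NTP-supplied ERR reporter cells; cells were plated 6 h before compound addition by pin tool.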
# [9] = qHTS assay to identify small molecule agonists of the hypoxia (HIF-1) signaling pathway (AID 1224846; active = well fitted activation curve with a large enough effect in the signal ratio in the repeat runs, not every such curve was filed as active; the % refers to the signal ratio)
# Procedure, shortened: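 Beta-lactamase FRET read-out (CCF4-AM substrate) from ME-180 cells carrying an HRE-driven bla reporter, after 17 hrs compound exposure at 37C/5% CO2. Cells were seeded at 2,000 per well in 0.5% dialyzed FBS medium and preincubated 5 hrs.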
# [10] = qHTS assay to identify small molecule agonists of the hypoxia (HIF-1) signaling pathway - cell viability counter screen (AID 1224844; calls by dose curve; also: nearly all actives have a fitted effect of over 50% in size)
# Procedure, shortened: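 CellTiter-Glo luminescence read-out, 30 min RT, taken in the same wells as the beta-lactamase HRE reporter assay; HRE-bla ME-180 cells, 0.5% dialyzed FBS, 17 hr compound treatment at 37C, 5% CO2.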
# Sequence of Thyrotropin receptor (Homo sapiens) (P16473 whole entry, looked up): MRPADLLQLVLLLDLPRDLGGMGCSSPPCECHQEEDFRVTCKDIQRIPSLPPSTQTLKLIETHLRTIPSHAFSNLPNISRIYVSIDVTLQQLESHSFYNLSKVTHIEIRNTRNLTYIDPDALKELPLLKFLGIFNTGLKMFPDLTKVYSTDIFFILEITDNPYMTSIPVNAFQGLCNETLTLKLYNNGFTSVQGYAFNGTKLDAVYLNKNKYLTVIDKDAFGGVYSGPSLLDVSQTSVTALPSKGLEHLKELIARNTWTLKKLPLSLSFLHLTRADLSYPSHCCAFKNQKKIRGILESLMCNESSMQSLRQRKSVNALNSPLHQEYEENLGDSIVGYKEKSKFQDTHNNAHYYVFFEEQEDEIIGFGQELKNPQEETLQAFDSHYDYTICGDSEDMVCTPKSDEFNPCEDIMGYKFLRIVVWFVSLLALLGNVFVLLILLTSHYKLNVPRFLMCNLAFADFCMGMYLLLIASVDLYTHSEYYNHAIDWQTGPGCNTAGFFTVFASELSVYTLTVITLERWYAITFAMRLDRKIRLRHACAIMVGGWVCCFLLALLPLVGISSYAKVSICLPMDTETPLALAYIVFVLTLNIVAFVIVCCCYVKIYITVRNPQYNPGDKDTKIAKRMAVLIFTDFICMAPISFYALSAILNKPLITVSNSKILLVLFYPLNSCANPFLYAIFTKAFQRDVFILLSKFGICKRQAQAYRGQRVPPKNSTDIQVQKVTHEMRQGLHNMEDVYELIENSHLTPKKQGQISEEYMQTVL
structure (smiles),measurement,setting,value
CC(O)(P(=O)(O)O)P(=O)(O)O,Potency,[1],inactive
same,Potency,[2],inactive
same,Potency,[3],inactive
same,Potency,[4],inactive
same,Potency,[5],inactive
same,Potency,[6],inactive
CC(C)C(=O)Nc1ccc([N+](=O)[O-])c(C(F)(F)F)c1,Potency,[1],inactive
same,Potency,[2],inactive
same,Potency,[3],104 µM (active) and inactive
same,Potency,[7],25 µM (active) and 27.3 µM (active) and 13.3 µM (active)
same,"activity change, positive = activation",[8]; at 42.5 µM (top of the series),-30.7% (inactive)
same,"activity change, positive = activation",[8]; at 92.4 µM (top of the series),-65.7% (inactive) and -58.2% (inactive)
same,Potency,[4],inactive
same,Potency,[5],12.6 µM (active) and 19.5 µM (active) and 9.52 µM (active)
same,Potency,[6],inactive
CCCC[P+](CCCC)(CCCC)CCCC,Potency,[1],inactive
same,Potency,[2],inactive
same,outcome,[9],inactive
same,Potency,[3],inactive
same,Potency,[4],inactive
same,Potency,[5],19.4 µM (active) and 15.8 µM (active) and 3.89 µM (active)
same,Potency,[6],inactive
Nc1c2c(nc3ccccc13)CCCC2,Potency,[1],inactive
same,Potency,[2],inactive
same,Potency,[3],inactive
same,Potency,[7],61.1 µM (active) and 54.5 µM (active) and inactive
same,"activity change, positive = activation",[8]; at 42.5 µM (top of the series),-6.1% (inactive)
same,"activity change, positive = activation",[8]; at 92.4 µM (top of the series),-44% (inactive) and -30.5% (inactive)
same,Potency,[4],inactive
same,Potency,[5],inactive
same,Potency,[6],inactive
Nc1ccc2c(c1)CN1C(=O)c3ccccc3C1=N2,activation,[1],-0.704% [at 19 µM] (inactive)
same,activation,[9],0.64% [at 15.8 µM] (inactive)
same,Potency,[3],17 µM (active)
same,"activity change, negative = cytotoxicity",[4],-3.47% [at 15.8 µM] (inactive)
same,Potency,[5],4.65 µM (active)
same,Potency,[6],11.7 µM (active)
CCCCOC(=O)c1ccc(O)cc1,Potency,[1],inactive
same,Potency,[2],inactive
same,Potency,[3],inactive
same,Potency,[4],inactive
same,Potency,[5],24.8 µM (active)
same,Potency,[6],inactive
CCCCCCc1ccc(O)cc1O,Potency,[1],inactive
same,Potency,[2],inactive
same,outcome,[9],inactive
same,Potency,[3],113 µM (active) and 101 µM (active)
same,Potency,[7],inactive
same,"activity change, positive = activation",[8]; at 42.5 µM (top of the series),2.16% (inactive)
same,"activity change, positive = activation",[8]; at 92.4 µM (top of the series),-16.7% (inactive) and -6.89% (inactive)
same,Potency,[4],inactive
same,Potency,[5],21.9 µM (active) and 9.77 µM (active)
same,Potency,[6],inactive
CN(N=O)C(=O)N[C@@H]1[C@@H](O)[C@H](O)[C@@H](CO)O[C@@H]1O,Potency,[1],inactive
same,Potency,[2],inactive
same,outcome,[9],inactive
same,Potency,[3],inactive
same,Potency,[4],inactive
same,Potency,[5],inactive
same,Potency,[6],inactive
NS(=O)(=O)c1cc2c(cc1Cl)NCNS2(=O)=O,Potency,[1],inactive
same,Potency,[2],inactive
same,Potency,[3],inactive
same,Potency,[7],inactive
same,"activity change, positive = activation",[8]; at 42.5 µM (top of the series),-0.0876% (inactive)
same,"activity change, positive = activation",[8]; at 92.4 µM (top of the series),0.0385% (inactive) and 5.11% (inactive)
same,Potency,[4],inactive
same,Potency,[5],inactive
same,Potency,[6],inactive
Cc1cn([C@H]2C=C[C@@H](CO)O2)c(=O)[nH]c1=O,Potency,[1],inactive
same,Potency,[10],inactive
same,Potency,[3],inactive
same,Potency,[4],inactive
same,Potency,[5],inactive
same,Potency,[6],inactive
CC1(C)S[C@@H]2[C@H](NC(=O)[C@H](N)c3ccccc3)C(=O)N2[C@H]1C(=O)O,Potency,[1],inactive
same,Potency,[2],inactive
same,Potency,[3],inactive
same,Potency,[6],inactive
F[B-](F)(F)F,Potency,[1],inactive
same,Potency,[2],inactive and 115 µM (active)
same,outcome,[9],inactive
same,Potency,[3],inactive
same,Potency,[4],inactive
same,Potency,[5],inactive
same,Potency,[6],inactive
CCOC(N)=O,Potency,[1],inactive
same,Potency,[2],inactive
same,outcome,[9],inactive
same,Potency,[3],inactive
same,Potency,[4],inactive
same,Potency,[5],inactive
same,Potency,[6],inactive
CCN(CC)C(=O)c1cccc(C)c1,Potency,[1],inactive
same,Potency,[2],inactive
same,outcome,[9],inactive
same,Potency,[3],inactive
same,Potency,[7],inactive
same,"activity change, positive = activation",[8]; at 42.5 µM (top of the series),5.47% (inactive)
same,"activity change, positive = activation",[8]; at 92.4 µM (top of the series),0.249% (inactive) and -23.9% (inactive)
same,Potency,[4],inactive
same,Potency,[5],inactive
same,Potency,[6],inactive
O=C(O)CC(O)C(=O)O (stereo not given),Potency,[1],inactive
same,Potency,[2],inactive
same,outcome,[9],inactive
same,Potency,[3],inactive
same,Potency,[4],inactive
same,Potency,[5],inactive
same,Potency,[6],inactive
CCCc1cc(=O)[nH]c(=S)[nH]1,Potency,[1],inactive
same,Potency,[2],inactive
same,Potency,[3],inactive
same,Potency,[4],inactive
same,Potency,[5],inactive
same,Potency,[6],inactive
CN(C)C(=O)Nc1ccc(Cl)c(Cl)c1,Potency,[1],inactive
same,Potency,[2],inactive
same,outcome,[9],inactive
same,Potency,[3],inactive
same,Potency,[7],inactive
same,"activity change, positive = activation",[8]; at 42.5 µM (top of the series),-0.767% (inactive)
same,"activity change, positive = activation",[8]; at 92.4 µM (top of the series),-14.1% (inactive) and -8.37% (inactive)
same,Potency,[4],inactive
same,Potency,[5],inactive
same,Potency,[6],inactive
CC12CCC(CC1)C(C)(C)O2,Potency,[1],inactive
same,Potency,[2],inactive
same,outcome,[9],inactive
same,Potency,[3],inactive
same,Potency,[4],inactive
same,Potency,[5],inactive
same,Potency,[6],inactive
CC(=O)CC(c1ccccc1)c1c(O)c2ccccc2oc1=O (stereo not given),Potency,[2],inactive
same,outcome,[9],inactive
same,Potency,[3],inactive
same,Potency,[4],inactive
same,Potency,[5],inactive
same,Potency,[6],inactive
COc1ccc(CN(CCN(C)C)c2ccccn2)cc1,Potency,[2],inactive
same,Potency,[3],inactive
same,Potency,[6],inactive
C1=CC2C3C=CC(C3)C2C1 (stereo not given),Potency,[2],inactive
same,outcome,[9],inactive
same,Potency,[7],inactive
same,"activity change, positive = activation",[8]; at 92.4 µM (top of the series),-1.35% (inactive)
same,Potency,[4],inactive
same,Potency,[5],inactive
Nc1ccc([N+](=O)[O-])cc1O,outcome,[9],inactive
same,Potency,[3],inactive
same,Potency,[4],inactive
same,Potency,[5],inactive
same,Potency,[6],inactive
Nc1ccc(O)c([N+](=O)[O-])c1,Potency,[10],inactive
same,outcome,[9],inactive
same,Potency,[3],inactive
same,Potency,[7],inactive
same,"activity change, positive = activation",[8]; at 92.4 µM (top of the series),60.3% (active)
same,Potency,[4],inactive
same,Potency,[6],inactive
